This is an account of results in PubChem BioAssay AID504803 (The Scripps Research Institute Molecular Screening Center, 2011).

About 1,700 (0.5%) of roughly 340,000 compounds were called active. The sample holds actives, similar compounds and a random draw of the others, so the mix is not that of the screen. No stated cut-off is given here; in the data, active means inhibition above about 36%; inactive means the rest.

Sequence of Serine protease HTRA1 (Homo sapiens) (Q92743 whole entry, looked up): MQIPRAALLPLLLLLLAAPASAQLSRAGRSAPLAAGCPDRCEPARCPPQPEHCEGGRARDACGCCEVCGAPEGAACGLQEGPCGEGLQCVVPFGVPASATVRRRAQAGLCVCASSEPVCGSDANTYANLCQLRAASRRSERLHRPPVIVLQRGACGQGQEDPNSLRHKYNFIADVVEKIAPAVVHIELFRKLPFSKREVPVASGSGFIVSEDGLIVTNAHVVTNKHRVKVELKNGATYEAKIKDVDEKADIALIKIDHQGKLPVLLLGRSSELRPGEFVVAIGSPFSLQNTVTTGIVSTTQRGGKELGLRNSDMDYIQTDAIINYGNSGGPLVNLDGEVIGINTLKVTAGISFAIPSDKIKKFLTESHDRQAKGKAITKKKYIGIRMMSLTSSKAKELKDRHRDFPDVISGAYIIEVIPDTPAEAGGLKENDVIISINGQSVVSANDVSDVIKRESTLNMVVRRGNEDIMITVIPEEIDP

This assay concerns the target Serine protease HTRA1 (Homo sapiens) (UniProt Q92743). As to the kind of experiment: HTRA1 serine protease inhibitors, primary screen, biochemical, fluorescence polarization, HTS (AID 504803).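 Further: 0% = enzyme with DMSO and 100% = wells lacking enzyme.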 The settings on record: recombinant HTRA1, FP-rhodamine activity-based probe, at 5.96 µM, hits give high values.
As to `Cc1ccc(S(=O)(=O)NCCC(=O)OCC(=O)N(C)c2ccccc2)cc1`, the inhibition was 5.9% (inactive). On to `c1ccc2[nH]c(-c3nc4ccccc4[nH]3)nc2c1`, for which the inhibition is 80.8% (active). `COc1cccc(OC)c1C(=O)Nc1nnc(C(C)C)s1`: the inhibition is -2.63% (inactive). The value for `COc1cc2c(cc1OC)C(c1ccccc1Br)NC(=O)C2` (centres undefined) was -6.31% (inactive); that for `Cn1c(SCC(=O)N/N=C/c2ccc(O)c(O)c2)nc2ccccc21` was 41.2% (active). As to `O=Nc1c(O)cc(O)c2ccccc12`, the inhibition is 42.4% (active). Then `Cc1ccc(NC(=O)c2ccco2)cc1`, with 1.31% (inactive); and `CC(C)(C)c1nnc(NC(=O)C2c3ccccc3Oc3ccccc32)s1`, with -41.3% (inactive); and `Clc1ccc(C2=CSC3=Nc4cccc5cccc(c45)N23)cc1`, with 44.2% (active). Then `Cc1[nH]c2ccccc2c1C(=O)C(=O)NCc1nnnn1-c1cccc(F)c1`, with 7.28% (inactive); and `CCN1C(=O)[C@H]2[C@@H](c3ccccc3)N[C@]3(CCCN(Cc4ccc(C)cc4)C3=O)[C@H]2C1=O`, with -0.19% (inactive); and `O=S(=O)(NCCNS(=O)(=O)c1ccccc1)c1ccccc1`, with 4.81% (inactive). Then `C[C@H](O)[C@@H]1C(=O)N2CCc3c([nH]c4ccccc34)[C@@H]2C[C@@H]1N(C)C(=O)Nc1ccc(F)cc1`, with -1.56% (inactive); and `CC1CCN(C(=O)CSc2nnc(-c3ccco3)n2N)CC1`, with 2.17% (inactive).

`Cc1cc([N+](=O)[O-])ccc1NS(=O)(=O)c1ccccc1`: the inhibition was -0.9% (inactive). On to `CCCN(CCC)C(=O)C1c2ccccc2Oc2ccccc21`, for which the inhibition is 38.1% (active). The value for `C[C@@H]1CN([C@H](C)CO)C(=O)CCCn2cc(nn2)CO[C@H]1CN(C)S(=O)(=O)c1ccc(Oc2ccccc2)nc1` was 5.67% (inactive). The value for `COc1ccc(NCCc2ccccn2)cc1` was 3.17% (inactive); that for `COc1ccc(N)cc1NC(=O)CN1CCOCC1` was -3.64% (inactive). The value for `CC(C)=C1SC(N2CCN(c3cccc(C)c3)CC2)=NC1=O` was -3.36% (inactive).

Regarding `Cc1ccc(C(=O)N[C@H](C(=O)N2CCN(c3ncccn3)CC2)C(C)C)cc1`, the inhibition was 5.28% (inactive). The value for `COc1cc(NC(=O)C2=C(C)OCCS2)c(Cl)cc1C(=O)NCCCN1CCCC(C)C1` (centres undefined) was -6.48% (inactive); that for `Cc1cc(C(=O)N/N=C/c2ccc(O)c([N+](=O)[O-])c2)c(C)n1-c1ccc(F)cc1` was 45.1% (active). The value for `Nc1ccc(C(=O)Nc2ccccc2N)cc1` was 6.6% (inactive); that for `O=C(Nc1sc2c(c1-c1nc3ccccc3[nH]1)CCCC2)C1CC1` was 3.75% (inactive). Then `CNC(=S)NNC(=O)c1sccc1OCc1ccccc1`, with 5.29% (inactive).

As to `Cc1ccc(CCNC(=O)CN2C(=O)CSc3ccc(S(=O)(=O)N4CCOCC4)cc32)cc1`, the inhibition was -3.89% (inactive). `O=C(C[C@H]1C[C@H]2c3cc(NS(=O)(=O)c4ccc(F)cc4)ccc3O[C@H]2[C@H](CO)O1)NCc1cc(F)ccc1F`: the inhibition was -9.74% (inactive). Consider `CCCc1cc(-c2n[nH]c(=S)n2Cc2ccccc2)cs1`, for which the inhibition is -3.06% (inactive). Turning to `C[C@@H]1CN([C@@H](C)CO)C(=O)CCCn2nncc2CO[C@H]1CN(C)C(=O)Nc1ccc(C(F)(F)F)cc1`, the inhibition was -1.93% (inactive). The value for `COc1ccc(-c2cnc3c(c2)C(=O)N([C@H](C)CO)C[C@@H](C)[C@H](CN(C)Cc2ccccc2)O3)cc1` was -5.18% (inactive).

As to `COc1ccc(-c2csc(Nc3cccc(C)n3)n2)cc1OC`, the inhibition is 13.4% (inactive). The value for `CCCCN1C(=O)C(CC(=O)NCc2cccs2)CC(C(=O)N2CCOCC2)=C1C` (centres undefined) was 1.73% (inactive); that for `CC(C)[C@H](NC(=O)c1ccccc1F)C(=O)Nc1cccc(S(=O)(=O)N2CCOCC2)c1` was 0.83% (inactive); that for `Cc1cc2c3ccccc3[nH]c(=O)n2n1` was -0.09% (inactive). Consider `COc1ccc(C(=O)Nc2cccc(/C=C(/CCC(=O)O)c3nc4ccccc4s3)c2)cc1`, for which the inhibition was -96.2% (inactive). Then `CC(=O)Nc1ccc(NS(=O)(=O)c2ccc3c(c2)NC(=O)CC(=O)N3)cc1`, with 6.8% (inactive). Then `Brc1ccccc1C1Nc2cccc3cccc(c23)N1`, with 59.2% (active). The value for `O=C(c1ccccc1)N1CCN(c2cc(-c3ccccc3)nc3cc(-c4cccc(Cl)c4)nn23)CC1` was -11.5% (inactive).
